Measured values as given in the supplement of paper PMC10498489.
Hit rate of the full screen: of about 2,300 compounds, about 330 (14%) showed activity. Only a sample is shown. Values without a mark were called inactive.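 Rule for the calls: active = median modified Z-score above 1.96; inactive = 1.96 or below.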

System: HepG2 Srxn1-GFP reporter cells (+30 nM CDDO-Me)
Assay: Srxn1-GFP intensity median modified Z-score relative to plate median; higher = stronger NRF2 / oxidative stress reporter activation, active = hit call of the paper
Details: 10 µM; exposure time: 24h
Method in brief: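 Compound at 10 μM was applied with an NRF2 activator at 30 nM to HepG2 Srxn1-GFP BAC reporter cells for 24 h, in DMSO at no more than 0.1%, using three replicate 96-well plates seeded at 20,000 cells per well. Fixed, Hoechst-stained cells were imaged confocally and cytoplasmic GFP was scored for each cell, with images under 100 cells left out. The figure reported is the replicate median of the per-plate modified Z-score of GFP intensity. Scaling relied on 1.4826 × median absolute deviation.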

Row | Compound | Srxn1-GFP intensity median modified Z-score
1 | C[C@]12CCC3c4ccc(O)cc4CCC3C1CCC2=O (some centres not stated) [euspeclibcmpd118] | -0.384
2 | COc1cc2[nH]c(N3CCN(C(=O)c4ccco4)CC3)nc(=N)c2cc1OC [euspeclibcmpd1302] | -0.393
3 | CC(=O)Nc1cccc(O)c1 [euspeclibcmpd1259] | -0.0594
4 | O[C@@H]1[C@H](O)CO[C@H]1O [euspeclibcmpd1668] | -0.319
5 | CC1=C(/C=C/C(C)=C/C=C/C(C)=C/C=C/C=C(C)/C=C/C=C(C)/C=C/C2=C(C)CCCC2(C)C)C(C)(C)CCC1 [euspeclibcmpd256] | 1.65
6 | OCc1c[nH]c2ccccc12 [euspeclibcmpd1454] | 0.00439
7 | COC(=O)C(Cc1ccccc1)NC(=O)C(N)CC(=O)O (configuration not stated) [euspeclibcmpd740] | -0.355
8 | Cc1[nH]c(=O)[nH]c1O [euspeclibcmpd1742] | -0.283
9 | N=C(N)SCCN [euspeclibcmpd1761] | 3.8 (active)
10 | CCN(CCO)CCCC(C)N=c1cc[nH]c2cc(Cl)ccc12 (configuration not stated) [euspeclibcmpd728] | 0.226
11 | CSc1ccc2c(c1)C(N1CCN(C)CC1)Cc1ccccc1S2 (configuration not stated) [euspeclibcmpd1144] | 28.4 (active)
12 | OCCN=CCNc1ccc(NCCNCCO)c2c(O)c3c(O)ccc(O)c3c(O)c12 [euspeclibcmpd568] | -1.55
13 | C[C@]12C=CC(=O)CC1=CCC1C2C(=O)C[C@@]2(C)C1CC[C@]2(O)C(=O)CO (some centres not stated) [euspeclibcmpd243] | -0.188
14 | Oc1oc(O)c2c1C1CCC2O1 [euspeclibcmpd1748] | 3 (active)
15 | COc1ccc2c(c1)OCC(Cc1ccc(OC)c(OC)c1)C2=O (configuration not stated) [euspeclibcmpd1645] | 15.4 (active)
16 | CCC(/C=C/[C@@H](C)[C@H]1CCC2C3CC=C4C[C@@H](O)CC[C@]4(C)C3CC[C@@]21C)C(C)C (stereo partly drawn) [euspeclibcmpd1549] | -0.0971

Row | Compound | Srxn1-GFP intensity median modified Z-score
17 | COc1ccc(-c2coc3cc(OC)ccc3c2=O)cc1 [euspeclibcmpd2413] | -0.165
18 | O=C(O)CN1C(=O)c2cccc3cccc(c23)C1=O [euspeclibcmpd433] | 2.2 (active)
19 | O=C(O)c1cc(O)c2c(O)c3c(OC4OC(CO)C(O)C(O)C4O)cccc3c(-c3c4cc(C(=O)O)cc(O)c4c(O)c4c(OC5OC(CO)C(O)C(O)C5O)cccc34)c2c1 (stereo not drawn) [euspeclibcmpd1934] | -0.281
20 | CC1O[C@@H](Oc2c(-c3ccc(O)c(O)c3)oc3cc(O)cc(O)c3c2=O)[C@H](O)[C@H](O)[C@H]1O (stereo partly drawn) [euspeclibcmpd1694] | -0.35
21 | COc1cc(/C=C/C(=O)N2CC=CCC2=O)cc(OC)c1OC [euspeclibcmpd1434] | 1.01
22 | NS(=O)(=O)c1ccc(C(=O)O)cc1 [euspeclibcmpd1180] | 0.0784
23 | CCCCOc1cc(C(=O)NCCN(CC)CC)c2ccccc2n1 [euspeclibcmpd89] | 0.582
24 | NCCC(=O)C(O)N[C@@H]1C[C@H](N)[C@@H](O[C@H]2O[C@H](CN)[C@@H](O)[C@H](O)[C@H]2O)[C@H](O)[C@H]1O[C@H]1O[C@H](CO)[C@@H](O)[C@H](N)C1O (some centres not stated) [euspeclibcmpd967] | -0.34
25 | CC(CN(C)C)CN1c2ccccc2CCc2ccccc21 (configuration not stated) [euspeclibcmpd531] | 0.095
26 | CC1(C)O[C@@H]2CC3C4CC(F)=C5CC(=O)C=CC5(C)C4C(O)CC3(C)[C@]2(C(=O)CO)O1 (stereo partly drawn) [euspeclibcmpd414] | 0.0846
27 | C[C@]12CCC(=O)CC1=CC=C1C2CC[C@@]2(C)C1CC[C@@]21CCC(=O)O1 (some centres not stated) [euspeclibcmpd726] | 0.642
28 | C[N+](C)(CCOc1ccccc1)Cc1ccccc1 [euspeclibcmpd868] | 2.62 (active)
29 | O=c1c2cc(O)c(O)cc2oc2cc(O)c(C3O[C@H](CO)[C@@H](O)[C@H](O)[C@H]3O)c(O)c12 (some centres not stated) [euspeclibcmpd1520] | -0.904
30 | N=c1[nH]cnc2c1ncn2C1C[C@H](O)[C@@H](CO)O1 (some centres not stated) [euspeclibcmpd2091] | -0.0836
31 | CCCCCC(CC(=O)O)C(=O)O (configuration not stated) [euspeclibcmpd1642] | -0.141
32 | CON=C(C(=O)NC1C(=O)N2C(C(=O)O)=C(CSc3nnnn3C)CSC12)c1csc(=N)[nH]1 (configuration not stated) [euspeclibcmpd505] | -0.115
